# Laboratory results as given in the supplement of paper PMC11219838.
# Values without a mark were called inactive.
# System: Caenorhabditis elegans dauer (daf-2(e1370))
# Assay: proportion of mobile C. elegans dauer larvae relative to DMSO control (fraction of DMSO control); higher = more viable, less nematicidal, active = 0.63 or less; extreme values may be limits of the assay
# Settings: 60 µM; 5 days; temperature: 20 °C
# Description: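 DODA library (846 commercial 1,3,4- and 1,2,4-oxadiazole compounds plus commercial nematicide controls) screened at a single dose of 60 µM (0.6% DMSO) in 96-well plates, two biological replicates. Read-outs: C. elegans N2 L1 survival/reproduction score at day 6, 20 °C (0: 0-10 worms, 1: 11-20, 2: 21-50, 3: >50, 4: overgrown/starved). C. elegans daf-2 dauer, D. dipsaci and M. hapla J2 mobility at day 5, 20 °C, and P. penetrans mobility at day 5, 20 °C, each relative to DMSO controls. M. hapla egg hatching at day 12, 25 °C, relative to the mean of 8 DMSO wells on the same plate.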
row,Structure (SMILES),proportion of mobile C. elegans dauer larvae
1,Cc1ccc(SCc2nc(-c3cccc(C)c3)no2)cc1,1
2,Cc1ccc(SCc2nc(-c3ccccc3)no2)cc1,1
3,Cc1ccc(OCc2nc(-c3ccccc3)no2)cc1C,1
4,COc1ccc(-c2noc(C34CC5CC(CC(C5)C3)C4)n2)cc1,1
5,CCOc1cc(-c2nc(-c3ccc(OC)cc3)no2)cc(OCC)c1OCC,1
6,COc1ccc(-c2noc(COc3ccc(Cl)cc3Cl)n2)cc1,1
7,CCCOc1ccc(-c2nc(-c3ccncc3)no2)cc1,0.5 (active)
8,Cc1ccccc1-c1nnc(SCc2ccccc2Cl)o1,1
9,O=C(CSc1nnc(-c2cccc(Br)c2)o1)N1CCCCC1,1
10,COc1nc(-c2ccc(Cl)cc2)ccc1-c1noc(-c2ccncc2)n1,1
11,Cc1csc(NC(=O)CSc2nnc(-c3ccccc3Cl)o2)n1,1
12,Brc1ccccc1-c1nc(-c2ccccn2)no1,0.738
13,Cc1cc(OCc2nc(-c3ccccn3)no2)c(C)cc1Br,1
14,Cc1cccc(-c2noc(COc3ccc(Cl)cc3)n2)c1,1
15,CCCOc1ccc(-c2nc(-c3cccnc3)no2)cc1,1
16,N#Cc1ccccc1CSc1nnc(-c2ccncc2)o1,1
17,O=C(CSc1nnc(-c2ccco2)o1)Nc1ccc(F)cc1,1
18,COc1ccc(-c2nnc(SCC(=O)Nc3ccc(Cl)cc3C)o2)cc1,1
19,Cc1cc(Br)ccc1OCc1nc(-c2ccncc2)no1,1
20,Clc1cc(Br)ccc1OCc1nc(-c2ccccn2)no1,1

row,Structure (SMILES),proportion of mobile C. elegans dauer larvae
1,O=C(CSc1nnc(-c2ccc(Cl)cc2Cl)o1)N1CCCCC1,1
2,Brc1ccccc1-c1nc(-c2ccncc2)no1,0.274 (active)
3,Clc1ccc(-c2nc(-c3cccnc3)no2)c(Cl)c1,0.625 (active)
4,COc1ccc(-c2nc(C3CCCCC3)no2)cc1,1
5,Cc1ccc(OCc2nc(-c3ccc4c(c3)OCO4)no2)cc1C,1
6,Clc1ccc(-c2nnc(SCc3ccccc3)o2)c(Cl)c1,1
7,COc1ccc(Cl)cc1-c1noc(COc2ccccc2C)n1,1
8,Cc1cccc(-c2noc(COc3ccc(Br)cc3)n2)c1,1
9,O=C(CSc1nnc(-c2ccccc2Cl)o1)Nc1nccs1,1
10,Clc1ccc(CSc2nnc(-c3ccc(Cl)cc3)o2)cc1,1
11,COc1ccc(OC(C)c2nc(-c3ccccn3)no2)cc1 (stereo not given),1
12,CC(Sc1nnc(-c2cccnc2)o1)C(=O)c1ccccc1 (stereo not given),1
13,CCOc1ccc(-c2nc(-c3ccc(Cl)cc3)no2)cc1,1
14,O=C(CSc1nnc(-c2ccccc2)o1)NC1CC2CCC1C2 (stereo not given),1
15,O=C(NCc1cccnc1)c1ccccc1-c1nc(-c2ccccc2Cl)no1,1
16,O=C(Nc1ccc(-c2noc(-c3ccc(Cl)cc3)n2)cc1)c1ccco1,1
17,c1ccc(COc2cccc(-c3nc(-c4cccnc4)no3)c2)cc1,1
18,O=C(CSc1nnc(-c2ccccc2)o1)OCc1ccccc1,1
19,CC(=O)Nc1cccc(-c2nnc(SCc3ccc(F)cc3)o2)c1,1
20,COc1ccc(NC(=O)CSc2nnc(-c3ccc(Br)cc3)o2)cc1,1
